Results published in the antibiotic and cytotoxicity screens of Wong et al. (2023).
In all, about 39,000 compounds went through this assay and about 3,300 (8.5%) were called active. The sample holds actives, similar compounds and a random draw of the others, so the mix is not that of the screen.

Tested on: HepG2
Experiment: cytotoxicity call (relative viability < 0.9)
Settings: 10 µM

Row | Structure (SMILES) | cytotoxicity call
1 | COc1ccc([Si](C)(C)[C@H]2[C@H](CC(=O)N3Cc4ccccc4C[C@H]3CO)O[C@@]3(C(=O)N(Cc4ccc(N5C(=O)c6cccc7cccc5c67)cc4)c4ccccc43)[C@@H]2C)cc1 | inactive
2 | C=C1C[C@]23CC[C@@H]4[C@@](C)(CCC[C@@]4(C)C(=O)O)[C@H]2CC[C@H]1C3 | active
3 | COc1ccc(S(=O)(=O)N(C)C[C@@H]2Oc3c(NC(=O)Nc4cccc5ccccc45)cccc3C(=O)N([C@H](C)CO)C[C@@H]2C)cc1 | inactive
4 | COc1ccc(COC[C@]23NC(=S)N[C@H](c4ccccc4O2)[C@H]3CO[Si](C)(C)C(C)(C)C)cc1 | inactive
5 | C[C@H](CO)N1C[C@H](C)[C@H](CN(C)C(=O)Nc2cccc3ccccc23)Oc2ccc(NC(=O)C3CCCCC3)cc2C1=O | inactive
6 | COc1ccc(NC(=O)Nc2ccc3c(c2)C(=O)N([C@H](C)CO)C[C@H](C)[C@H](CN(C)C(=O)Nc2ccccc2)OCCCC[C@@H](C)O3)cc1 | inactive
7 | COc1ccc(NC(=O)Nc2ccc3c(c2)CC(=O)N([C@@H](C)CO)C[C@@H](C)[C@H](CN(C)CC2CCCCC2)O3)cc1 | active
8 | COC(=O)[C@H]1C2C(=O)N(C3CC3)C[C@]23C=C[C@H]1O3 (stereo partly drawn) | inactive
9 | C1CCC(C(CC2CCCCN2)C2CCCCC2)CC1.O=C(O)C=CC(=O)O (stereo not drawn) | active
10 | COC(=O)CCCCCCC(=O)N/N=C/[C@H](O)[C@@H](O)[C@@H](O)[C@H](O)C(=O)O | inactive
11 | C[C@@H]1CCCCO[C@H](CN(C)C(=O)Nc2ccc(F)cc2)[C@H](C)CN([C@@H](C)CO)C(=O)c2cc(NC(=O)Nc3ccc4c(c3)OCO4)ccc2O1 | inactive
12 | COc1ccc(CN2C[C@@H](C)[C@H](OC)CN(C)C(=O)c3cc(NC(=O)c4nc5ccccc5s4)ccc3OC[C@@H]2C)cc1 | active
13 | COc1ccccc1C#Cc1cnc2c(c1)C(=O)N([C@H](C)CO)C[C@@H](C)[C@@H](CN(C)C(=O)CC1CC1)O2 | inactive
14 | COc1ccc(C#Cc2ccc3c(c2)[C@]2(C(=O)N3)[C@H](c3ccccc3OCCO)N3[C@H](c4ccccc4)[C@H](c4ccccc4)OC(=O)[C@H]3[C@@H]2C(=O)N2CCc3cc(OC)c(OC)cc3C2)cc1 | inactive
15 | Cc1cc(C(=O)N2CCNC(=O)C2(C)C)no1 | inactive
16 | CO[C@H]1CN(C)C(=O)c2ccc(NS(C)(=O)=O)cc2OC[C@@H](C)N(C(=O)C2CCOCC2)C[C@@H]1C | inactive
17 | O=C(N/N=C/[C@H](O)[C@@H](O)[C@@H](O)[C@H](O)CO)c1ccccn1 | inactive
18 | C[C@H](CO)N1C[C@H](C)[C@H](CN(C)C(=O)Nc2cccc(Cl)c2Cl)OCc2ccccc2-c2ccccc2C1=O | inactive
19 | COc1ccc(CCN(C)CCCOc2ccc(S(=O)(=O)c3[nH]c4ccccc4c3C(C)C)cc2)cc1OC | active
20 | COc1cccc(C(=O)Nc2ccc3c(c2)C(=O)N(C)[C@H]2CC[C@H](CC(=O)NCC(F)(F)F)O[C@@H]2CO3)c1 | inactive

Row | Structure (SMILES) | cytotoxicity call
21 | COc1cc(C(=O)OCCCN2CCN(CCCOC(=O)c3cc(OC)c(OC)c(OC)c3)CC2)cc(OC)c1OC | inactive
22 | CN(C)CCCNC(=O)C[C@H]1CC[C@H]2[C@@H](COC[C@@H](O)CN2S(=O)(=O)c2ccccc2)O1 | inactive
23 | C[C@H](CO)N1C[C@H](C)[C@H](CN(C)Cc2ccc(Cl)c(Cl)c2)Oc2ccc(NC(=O)Nc3ccc(C(F)(F)F)cc3)cc2C1=O | active
24 | C[C@H]1CN([C@@H](C)CO)C(=O)c2cc(C#Cc3ccccc3F)cnc2O[C@H]1CN(C)S(=O)(=O)c1ccccc1F | inactive
25 | C[C@@H]1CN([C@H](C)CO)C(=O)c2cccc(NC(=O)Nc3ccc(C(F)(F)F)cc3)c2O[C@H]1CN(C)Cc1ccc(-c2ccccc2)cc1 | inactive
26 | C[C@H](CO)N1C[C@H](C)[C@@H](CN(C)Cc2cccc3c2OCCCO3)OCc2ccccc2-c2c(n(C)c3ccccc23)C1=O | inactive
27 | C[C@H]1CN([C@@H](C)CO)C(=O)c2cc(NC(=O)Cc3ccccc3)ccc2O[C@H]1CN(C)Cc1ccc(-c2ccccc2)cc1 | inactive
28 | COc1ccc(S(=O)(=O)N(C)C[C@@H]2OCCCC[C@H](C)Oc3ccc(NS(=O)(=O)c4ccc(Cl)cc4)cc3C(=O)N([C@@H](C)CO)C[C@@H]2C)cc1 | active
29 | COc1ccc(NC(=O)N(C)C[C@@H]2Oc3ccc(NS(C)(=O)=O)cc3CC(=O)N([C@@H](C)CO)C[C@@H]2C)cc1 | inactive
30 | C[C@H](CO)N1C[C@H](C)[C@@H](CN(C)Cc2ccc(C(F)(F)F)cc2)Oc2ccc(NC(=O)CCC(F)(F)F)cc2CC1=O | inactive
31 | COc1ccc(S(=O)(=O)N(C)C[C@H]2Oc3ccc(NC(=O)Cc4ccccc4)cc3C(=O)N([C@H](C)CO)C[C@@H]2C)cc1 | inactive
32 | COC(=O)[C@H](Cc1ccccc1)N1CC2=C[C@H](C3CC3)n3c(=O)n(C)c(=O)n3[C@@H]2[C@H]1[C@H](O)Cc1ccccc1 | inactive
33 | C[C@@H]1CN([C@H](C)CO)C(=O)Cc2cc(NC(=O)Nc3ccc(F)cc3)ccc2O[C@H]1CN(C)C(=O)Nc1cccc2ccccc12 | inactive
34 | O=C(CCn1ccc(=O)[nH]c1=O)Nc1ccc2c(c1)NC(=O)CO2 | inactive
35 | C[C@H](CO)N1C[C@H](C)[C@@H](CN(C)C(=O)Cc2ccccc2)Oc2cc(-c3cncnc3)ccc2S1(=O)=O | inactive
36 | Nc1ncn([C@@H]2C[C@H](O)[C@@H](CO)O2)c(=O)n1 | inactive
37 | C[C@]12C(=O)N(CCCCCO)[C@@H]3C(=O)N(c4ccc(Cl)cc4)CC=C[C@]31O[C@@H]1/C=C\CCCOC(=O)[C@H]12 | inactive
38 | C[C@@H]1CCCCO[C@@H](CN(C)S(=O)(=O)c2ccc(Cl)cc2)[C@@H](C)CN([C@@H](C)CO)C(=O)c2cc(NC(=O)Nc3ccccc3)ccc2O1 | inactive
39 | COc1ccc(CNC(=O)C[C@@H]2C[C@H]3c4cc(NS(=O)(=O)c5ccc(F)cc5)ccc4O[C@H]3[C@@H](CO)O2)cc1 | inactive
40 | C[C@@H]1CN([C@@H](C)CO)C(=O)c2cc(NS(=O)(=O)c3ccccc3)ccc2O[C@H]1CN(C)Cc1ccc(-c2ccccc2)cc1 | active

Row | Structure (SMILES) | cytotoxicity call
41 | C[C@H](CO)N1C[C@H](C)[C@@H](CN(C)Cc2ccc(Cl)c(Cl)c2)Oc2ccc(NC(=O)Nc3cccc4ccccc34)cc2CC1=O | inactive
42 | COc1ccc(S(=O)(=O)Nc2ccc3c(c2)C(=O)N([C@@H](C)CO)C[C@H](C)[C@@H](CN(C)Cc2ccc4c(c2)OCO4)OCCCC[C@@H](C)O3)cc1 | inactive
43 | C[C@@H]1CN([C@H](C)CO)C(=O)Cc2cc(NC(=O)Cn3cnnn3)ccc2O[C@H]1CN(C)S(=O)(=O)c1ccc(F)cc1 | inactive
44 | C[C@H](CO)N1C[C@H](C)[C@H](CN(C)Cc2ccc(C(=O)Nc3ccccc3N)cc2)Oc2ccc(NC(=O)Nc3ccc(C(F)(F)F)cc3)cc2CC1=O | active
45 | CCC1OC(=O)C(C)C(OC2CC(C)(OC)C(O)C(C)O2)C(C)C(OC2OC(C)CC(N(C)C)C2O)C(C)(O)CC(C)C(=O)C(C)C(O)C1(C)O (stereo not drawn) | inactive
46 | C[C@H]1CN([C@@H](C)CO)C(=O)c2cc(NC(=O)Nc3cccc4ccccc34)ccc2O[C@@H]1CN(C)Cc1ccc(C(F)(F)F)cc1 | inactive
47 | COc1ccc(NC(=O)Nc2ccc3c(c2)C(=O)N([C@@H](C)CO)C[C@@H](C)[C@H](CN(C)CC2CCCCC2)OCCCC[C@H](C)O3)cc1 | inactive
48 | C[C@H](CO)N1C[C@H](C)[C@H](CN(C)Cc2ccc(-c3ccccc3)cc2)Oc2ccc(NC(=O)C3CC3)cc2C1=O | inactive
49 | O=C(C[C@H]1C[C@@H]2c3cc(NC(=O)NC4CCCC4)ccc3O[C@@H]2[C@H](CO)O1)NCc1ccc(-c2ccccc2)cc1 | active
50 | C[C@H](CO)N1C[C@H](C)[C@H](CN(C)Cc2ccc(Oc3ccccc3)cc2)Oc2ccc(NC(=O)Nc3ccc4c(c3)OCO4)cc2CC1=O | active
51 | COc1ccc(S(=O)(=O)Nc2ccc3c(c2)C(=O)N([C@@H](C)CO)C[C@H](C)[C@H](CN(C)C(=O)Nc2ccc(C(F)(F)F)cc2)OCCCC[C@@H](C)O3)cc1 | inactive
52 | COc1ccc([C@H]([C@H](Cc2ccccc2)OC(C)=O)N(CC#C[C@@H](O)c2ccccc2)[C@@H](Cc2ccccc2)C(OC)OC)cc1 | active
53 | C[C@@H]1CCCCO[C@@H](CN(C)S(=O)(=O)c2ccccc2)[C@@H](C)CN([C@@H](C)CO)C(=O)c2cc(NC(=O)Nc3ccc4c(c3)OCO4)ccc2O1 | inactive
54 | O=C(C[C@@H]1C[C@@H]2c3cc(NC(=O)NC4CCCC4)ccc3O[C@@H]2[C@H](CO)O1)NCc1ccc2c(c1)OCO2 | inactive
55 | C[C@@H]1CCCCO[C@@H](CN(C)S(=O)(=O)c2ccc(Cl)cc2)[C@@H](C)CN([C@H](C)CO)C(=O)c2cc(NC(=O)Nc3ccc(F)cc3)ccc2O1 | inactive
56 | O=C(OC1Cc2c(O)cc(O)cc2OC1c1ccc(O)c(O)c1)c1cc(O)c(O)c(O)c1 (stereo not drawn) | inactive
57 | COC1=C2C[C@H](C)C[C@H](OC)[C@@H](O)[C@H](C)/C=C(\C)[C@H](OC(N)=O)[C@H](OC)/C=C/C=C(\C)C(=O)NC(=CC1=O)C2=O | active
58 | CSc1nc2nc(N)nc(N)c2s1 | inactive
